High-throughput results: PubChem BioAssay, several laboratories
C1s block = blocks human complement C1s protease activity; purified C1s, fluorogenic AMC substrate, pooled mixtures; mean inhibition % of two 10-compound mixtures (stronger effect = higher value), % at 5 µM (by protocol); hit rate 0.16% among 62,000;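 active means inhibition above 20% in each of the two 10-compound mixture wells holding the compound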;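 further: 0% = enzyme wells lacking compound mixture and 100% = no-enzyme blank wells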
FXIa mix inh = blocks human factor XIa in pooled compound mixtures; P03951; hit rate 0.19% among 62,000; purified FXIa, fluorogenic substrate; inhibition, % at 5 µM;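 further: each value is inhibition by a whole ten-compound pool holding the compound; 0% = enzyme with no mixture and 100% = wells lacking enzyme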
FXIIa inh mix = factor XIIa (human) inhibition, mixture screen. P00748. purified FXIIa, fluorogenic substrate, pooled mixtures. inhibition, % at 5 µM. hit rate 0.2% among 62,000;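 further: 0% = enzyme without compound and 100% = no enzyme blank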
HePTP inhibitor = human HePTP phosphatase inhibition; P35236; recombinant HePTP phosphatase activity, OD absorbance; inhibition, % at 20 µM; hit rate 0.64% among 110,000; AID 521; in the data active means inhibition above about 50%;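 further: plate controls were vehicle for no effect and reference inhibitor for full effect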
Cathepsin G inh = cathepsin G (human) inhibition. P08311. purified enzyme, AMC-tetrapeptide fluorescence, pooled mixtures. inhibition, % at 5 µM (by protocol). hit rate 0.2% among 62,000;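 active means inhibition above 20% in each of the two mixture wells holding the compound; inactive means inhibition of 20% or less in either well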;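 further: 0% = enzyme control without mixture and 100% = blank lacking enzyme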
PLAP act = human PLAP activation; purified PLAP enzyme, luminescent substrate read-out; stronger effect = higher value; activation fold at 20 µM; hit rate 1.2% among 96,000; in the data active means activation fold above about 2
Target sequence (P05187 whole entry, looked up): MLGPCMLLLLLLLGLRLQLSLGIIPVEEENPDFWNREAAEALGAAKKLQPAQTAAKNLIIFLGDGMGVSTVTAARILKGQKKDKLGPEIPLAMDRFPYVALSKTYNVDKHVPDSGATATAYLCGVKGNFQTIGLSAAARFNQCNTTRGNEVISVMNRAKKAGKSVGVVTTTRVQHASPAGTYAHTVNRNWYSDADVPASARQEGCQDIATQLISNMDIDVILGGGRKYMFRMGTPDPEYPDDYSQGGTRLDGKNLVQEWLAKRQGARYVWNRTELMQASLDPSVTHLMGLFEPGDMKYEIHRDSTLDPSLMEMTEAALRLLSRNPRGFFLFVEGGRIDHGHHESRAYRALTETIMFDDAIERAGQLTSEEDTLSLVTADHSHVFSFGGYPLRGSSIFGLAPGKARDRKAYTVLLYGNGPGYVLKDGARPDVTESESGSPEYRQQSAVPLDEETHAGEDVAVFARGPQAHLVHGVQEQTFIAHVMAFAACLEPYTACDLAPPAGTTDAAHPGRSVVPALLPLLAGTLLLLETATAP
Numbers without * were called inactive; x = no result shown. Hits are enriched below; roughly 1.4% of the tested compounds scored in any of these assays. Unless noted, no stated cut-off is given here; in the data, active means inhibition above about 20% (passing the limit was not always enough); inactive means the rest.

SMILES	C1s block	FXIa mix inh	FXIIa inh mix	HePTP inhibitor	Cathepsin G inh	PLAP act
O=C1N=c2ccccc2=C1c1cc(-c2ccccc2)oc1O	x	x	x	56*	x	x
COc1cc(C(Nc2ccccn2)c2ccc3ccc(C)nc3c2O)cc(OC)c1O (centres undefined)	12	8	9	8	10	2*
O=C(NCc1ccccc1Cl)C(=O)NC1CC1	x	x	x	4	x	x
O=C(Nc1cc(C(=O)Nc2ccc(Cl)cc2)cc(C(=O)Nc2ccc(Cl)cc2)c1)c1ccc([N+](=O)[O-])cc1	x	x	x	3	x	x
CN(CC(=O)Nc1ccccc1Br)Cc1nc2ccccc2c(=O)[nH]1	x	x	x	x	x	2.4*
Cc1n[nH]c(C)c1S(=O)(=O)N1CCCC(C(=O)NCc2cccs2)C1 (centres undefined)	13	6	2	7	11	1
CCOC(=O)C1CCN(CCC(=O)Nc2cccc(Cl)c2)CC1	-5	5	35*	10	1	1.7
Cc1cccc(-n2c(CCn3nc(C)c([N+](=O)[O-])c3C)n[nH]c2=S)c1	x	x	x	x	x	2.1*
O=c1c2ccccc2nc(/C=C/c2cccc(Br)c2)n1Cc1ccccc1	x	x	x	-12	x	x
CCC(C)(C)n1nnnc1C(c1ccc2ncccc2c1)N1CCN(c2nc3ccccc3s2)CC1 (centres undefined)	-11	-8	3	0	5	1.6
CN(C)CCCOC(=O)c1cc2ccccc2o1	-4	3	7	8	0	1
COc1cccc(C2=CC(c3cccc(OC)c3OC)n3nnnc3N2)c1 (centres undefined)	30*	2	8	6	34	1.1
COc1ccc(-c2nc(SCC(=O)Nc3cc(C)on3)n[nH]2)cc1	x	x	x	x	x	2.1*
CC(NC(=S)NCc1ccccc1)C1COc2ccccc2O1 (centres undefined)	x	x	x	9	x	x
COc1cc(NS(=O)(=O)c2ccc(N/C=C(\C#N)c3nc4cc(Cl)ccc4o3)cc2)nc(OC)n1	x	x	x	x	x	2.1*
COc1ccc(-c2cc(C(=O)NCc3ccc(Cl)cc3)no2)cc1OC	7	14	9	11	55*	1.1
CCOc1ccc(N(C(C)C(=O)NCc2ccco2)S(C)(=O)=O)cc1 (centres undefined)	x	x	x	x	x	2*
O=C1CSC(c2cn(-c3ccccc3)nc2-c2ccc(Cl)cc2)N1Cc1ccccc1 (centres undefined)	x	x	x	-13	x	x
C=CCN1C(=O)/C(=C\c2ccc(-c3ccc(OC)cc3[N+](=O)[O-])o2)C(=O)NC1=S	x	x	x	-4	x	x
O=C(CSc1ncn[nH]1)Nc1nc(-c2ccccc2)cs1	x	x	x	x	x	2.8*
Cc1ccc(S(=O)(=O)Nc2ccccc2/C=N/n2cnnc2)cc1	x	x	x	-9	x	x
COc1ccc(/C=C/C(=O)Nc2nc(-c3ccccc3)cs2)cc1	x	x	x	2	x	x
COc1ccc(-c2nnc(Nc3nc4c(OC)cccc4s3)o2)cc1	-70	-7	8	5	-7	2.3*
O=C(CCl)Nc1ccccc1Sc1ccccc1	x	x	x	x	x	0.9
COc1ccc(N2C(=O)NC(=O)/C(=C/c3ccc(-c4ccc(C(=O)O)cc4)o3)C2=O)cc1	x	x	x	10	x	x
SMILES	C1s block	FXIa mix inh	FXIIa inh mix	HePTP inhibitor	Cathepsin G inh	PLAP act
O=C(O)c1cccnc1Oc1ccccc1	13	4	12	7	9	x
C=CCN1C(=O)/C(=C\c2ccc(-c3ccc(F)cc3)o2)C(=O)NC1=S	x	x	x	62*	x	x
CCOC(=O)CSCC(NC(=O)OC(C)(C)C)C(=O)OCC (centres undefined)	x	x	x	x	x	1
COc1cc(C(=O)N=Nc2c(O)[nH]c3ccc(Br)cc23)cc(OC)c1OC	x	x	x	26	x	x
COc1ccccc1N(CC(=O)N/N=C/c1ccc(OCC(=O)NCc2ccco2)cc1)S(=O)(=O)c1ccc(C)cc1	x	x	x	x	x	2*
O=C1/C(=C\c2cc([N+](=O)[O-])cc(Br)c2O)SC(=S)N1c1cccc(Cl)c1	x	x	x	101*	x	x
COc1cccc(N2C(=O)C(=O)/C(=C(\O)c3ccccc3)C2c2ccc(Cl)cc2)c1 (centres undefined)	x	x	x	-13	x	x
O=C(c1cn(-c2ccccc2)nc1-c1ccncc1)n1nnc2ccccc21	-5	87*	58*	0	23	x
O=C(Nc1cccc(NC(=O)c2cccnc2)c1)c1cccnc1	3	9	2	16	7	0.8
O=C(O)CSCc1ccc(Cl)cc1	11	5	65*	7	13	1.1
Cc1noc(NS(=O)(=O)c2ccc(NC(=O)CSc3nc4ccccc4s3)cc2)c1C	13	52*	2	11	32	1.1
O=C(/C=C/c1cccc([N+](=O)[O-])c1)Nc1ccc2oc(-c3ccccc3F)nc2c1	x	x	x	17	x	x
C=CCn1c(NCc2ccccc2)nc2ccccc21	7	9	-15	6	3	1
CCOC(=O)c1c(NC(=O)CSc2ncn[nH]2)sc(C)c1C	4	4	-3	2	11	2*
CCN(CC)c1ccc(NC(=O)CN2C(=O)CSc3ncccc32)c(C)c1	12	23*	0	1	29	1
O=C(NCc1cccs1)c1cnn2c(C(F)(F)F)cc(-c3ccco3)nc12	x	x	x	4	x	x
Cc1ccc2nc(SCC(=O)NCc3ccco3)[nH]c2c1	x	x	x	x	x	1.1
Cc1c(NC(=O)CSc2nc3ccccc3n2C)c(=O)n(-c2ccccc2)n1C	3	0	36	-1	9	1.2
O=C1OC(/C=C/c2ccccc2)=NC/1=C/c1ccc(-c2ccc3c(c2)C(=O)NC3=O)o1	x	x	x	71*	x	x
Cc1ccc2nc(Nc3nc(CSc4nnnn4-c4ccccc4)cc(=O)[nH]3)nc(C)c2c1	x	x	x	x	x	2.8*
c1ccc(Cn2c(CNc3nc4ccccc4n3CCN3CCOCC3)nc3ccccc32)cc1	-26	-8	-2	7	3	2.8*
CN(C1=NC(=O)S/C1=C\c1ccc([N+](=O)[O-])cc1)c1ccc(O)cc1	x	x	x	56*	x	x
CCc1nc(SCc2cc(Cl)ccc2OC)n[nH]1	10	13	2	4	7	2.2*
CN(C)S(=O)(=O)c1ccc(NC(=O)N2CCN(c3cccc(C(F)(F)F)c3)CC2)cc1	x	x	x	x	x	2.1*
CN(C)c1ccc(-c2c3cc(O)c(=O)cc-3oc3cc(O)c(O)cc23)cc1	x	x	x	103*	x	x
SMILES	C1s block	FXIa mix inh	FXIIa inh mix	HePTP inhibitor	Cathepsin G inh	PLAP act
O=C(Nc1ccc2c(c1)OCO2)c1ccncc1	2	1	-15	2	1	0.9
O=[N+]([O-])c1ccc(N2CCCCC2)cc1NCCCO	x	x	x	-2	x	x
Nc1nc(SCC(=O)N2N=C3/C(=C/c4ccco4)CCCC3C2c2ccco2)n[nH]1 (centres undefined)	x	x	x	x	x	2.1*
Cc1ccc(CSc2nc3ccncc3[nH]2)cc1	x	x	x	x	x	2.7*
CCCCNC(=O)CN1C(=O)C(CC)Oc2ccc(Cl)cc21 (centres undefined)	-9	4	20*	0	9	1
COc1ccc(-c2cc(C(=O)NCc3ccccc3)no2)cc1OC	-11	8	1	6	11	0.9
O=C(COc1ccc(Cl)cc1)OCC(=O)N1CCCCCC1	0	27*	0	12	-2	1
COc1ccccc1NC(=S)NNC(=O)c1nn(C)cc1Cl	x	x	x	x	x	1.9
CCCCCN(C(=O)CN(C)Cc1ccc(OC)cc1OC)c1c(N)n(CCCC)c(=O)[nH]c1=O	x	x	x	x	x	2.4*
Cc1ccccc1NCC(=O)N/N=C\c1ccccc1O	x	x	x	4	x	x
COc1ccc(-c2n[nH]c(=S)n2CC(C)C)cc1	x	x	x	x	x	2.5*
CCCOc1ccc(N2C(=O)CC(N(Cc3ccco3)C(=S)Nc3ccccc3)C2=O)cc1 (centres undefined)	x	x	x	4	x	x
O=C(NC1CC1)C1CCN(Cc2cnn(-c3ccccc3)c2-n2cccc2)CC1	x	x	x	x	x	2*
O=C(O)c1cc(-c2cccc(Cl)c2)nc2ccccc12	x	x	x	104*	x	x
O=C(N/N=C/c1ccc(/C=N/NC(=O)Nc2ccccc2)cc1)Nc1ccccc1	x	x	x	1	x	x
